# In the supplement of paper PMC3334620:
# Over roughly 33,000 sequences, “E-score (-0.5 to 0.5)” has its median near -0.01; the highest 2% begin near 0.26. The list comes from a sample in which the highest values are over-represented; it also holds similar and randomly drawn sequences.
# Target: Ste12 (UniProt P13574)
# Experiment: PBM E-score (8-mer binding enrichment) (E-score (-0.5 to 0.5)); higher = stronger / more preferred TF binding
# Conditions: protein concentration: 200 nM; construct: GST-DNA-binding domain
# Experimental: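 Universal 'all 10-mer' protein binding microarrays (Agilent AMADID 015681) probed with GST-tagged S. cerevisiae TFs (full-length or DBD) made by in vitro transcription/translation (PURExpress), about 100-200 nM. Bound TF was detected with fluorescent anti-GST. Each ungapped 8-mer (which stands for itself and its reverse complement) is scored by the PBM enrichment score (E-score), a modified Wilcoxon-Mann-Whitney statistic from -0.5 to +0.5, computed with the Universal PBM Analysis Suite. Scale: above 0.35 generally sequence-specific binding.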
# Sequence of UniProt P13574 (P13574 whole entry): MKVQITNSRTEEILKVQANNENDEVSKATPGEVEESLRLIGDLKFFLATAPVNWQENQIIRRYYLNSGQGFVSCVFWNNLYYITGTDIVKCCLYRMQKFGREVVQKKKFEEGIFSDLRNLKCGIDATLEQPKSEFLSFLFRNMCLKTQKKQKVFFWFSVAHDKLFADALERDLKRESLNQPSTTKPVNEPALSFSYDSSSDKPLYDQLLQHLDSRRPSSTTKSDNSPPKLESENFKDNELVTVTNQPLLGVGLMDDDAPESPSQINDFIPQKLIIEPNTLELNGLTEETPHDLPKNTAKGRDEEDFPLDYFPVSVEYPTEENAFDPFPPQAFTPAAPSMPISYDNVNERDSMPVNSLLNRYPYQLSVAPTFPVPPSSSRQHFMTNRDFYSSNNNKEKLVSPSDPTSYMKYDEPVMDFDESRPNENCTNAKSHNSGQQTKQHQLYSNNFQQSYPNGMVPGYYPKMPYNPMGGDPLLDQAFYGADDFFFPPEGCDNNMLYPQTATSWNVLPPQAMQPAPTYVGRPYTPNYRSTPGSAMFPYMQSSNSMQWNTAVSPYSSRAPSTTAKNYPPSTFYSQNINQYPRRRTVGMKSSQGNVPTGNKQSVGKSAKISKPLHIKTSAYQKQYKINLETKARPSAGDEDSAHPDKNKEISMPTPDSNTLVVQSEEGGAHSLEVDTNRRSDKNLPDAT
row,Sequence,PBM E-score
1,AATGAATG,0.292
2,GACAAACA,0.0473
3,AAAACATC,0.301
4,GGTGAAAC,0.463
5,CCCTGTTC,-0.243
6,ATAAACCC,0.211
7,CACCCTGA,-0.00848
8,GGTAACAC,0.0298
9,CGTTTTGA,0.275
10,ACCATAAT,0.114
11,ATGTGAAA,0.202
12,ATGAGTTA,-0.0873
13,TCTTGACA,-0.0432
14,GATTTCAA,0.159
15,CAATGCGA,-0.00861
16,AAATTTCA,0.0583
17,ACATACAC,0.0702
18,AAAATATA,0.241
19,CGCGTACC,-0.113
20,TATGGTCA,-0.0454
21,CTAGGAAA,-0.0731
22,AACGAAAC,0.314
23,AAATTTGA,0.123
24,CGAAACAC,0.348
25,CTCCACAA,0.00925
26,GCTTCCAC,-0.11

row,Sequence,PBM E-score
1,CGCGCGCG,0.262
2,AAAACGGC,0.225
3,CTGAAATC,-0.0192
4,ATCCGATA,0.063
5,TATATAAA,0.267
6,GATTTTAA,0.201
7,CAGCTTAC,0.0225
8,CTCGTGAC,0.0961
9,GCTTTTTA,0.271
10,AGGGCTTC,-0.0834
11,AATTTTGA,0.145
12,GAACCCAA,-0.0682
13,AATGGGCT,-0.092
14,GTTTCAAA,0.47
15,CTGAATCC,0.0117
16,CGAGGCCG,-0.158
17,AGTATATA,0.295
18,AAAATGAG,0.124
19,CCTGAAAG,-0.179
20,AATATAAG,0.198
21,GGGCATAA,0.218
22,AGGGCCAC,-0.202
23,CTGTTTAA,0.22
24,ATGGTTTC,0.28
25,GAGGGGAA,0.0394
26,ATAGCCTG,-0.0913

row,Sequence,PBM E-score
1,CTGTTGGA,0.0959
2,GAGAGTAA,0.142
3,GGTGGGAA,0.127
4,GGAGCTTA,-0.219
5,CTATCGCA,-0.0857
6,TGGCCAAA,0.0505
7,AAACAATT,0.112
8,CTGTACTC,-0.247
9,CAACCGCG,0.0561
10,GACTGCCA,0.107
11,AGTCAGTG,-0.0387
12,TCTTTTAA,0.142
13,GCCCCACC,0.266
14,ATGATGGG,-0.0865
15,GAATGATC,0.00293
16,GAGGTAGC,-0.239
17,ATACATAT,0.294
18,AGCTGGGG,-0.136
19,CACCGCCA,0.0129
20,AAAACCGC,0.0403
21,GGGTGAAA,0.315
22,AGAAGCAA,0.153
23,ATAAACTC,0.125
24,AGGGTTTC,0.114
25,ACGCTTGC,-0.116
26,GGTTTCAC,0.386

row,Sequence,PBM E-score
1,GCCTTCCC,-0.0772
2,ACGTGAAC,-0.226
3,ATAGTCTC,0.132
4,CGTATAAC,-0.0972
5,GAAATTGA,0.12
6,AAACAATA,0.274
7,CGCCAACA,-0.0261
8,CCTCTAGA,-0.134
9,AACAATTA,0.297
10,AATCTAGG,0.0839
11,CTTTAATA,0.209
12,AATTAATG,0.232
13,CGATGAAG,0.0893
14,CAACTTAA,0.0143
15,AAATTTGC,0.0182
16,AAACCGCG,0.287
17,CCCGCCGG,0.158
18,ATTTTTAG,0.175
19,GACGTCAC,-0.136
20,GACGCACC,-0.00732
21,CTAGTACA,0.0611
22,TTACCGAA,0.276
23,TATTTGCA,0.0371
24,ACATCCCC,0.321
25,ATAAGCAA,0.148
26,ACAGTTGC,-0.0387

row,Sequence,PBM E-score
1,GTGTAGGA,0.0365
2,ATAAAAGA,0.0538
3,TTATGAAA,0.431
4,ACGAAACT,0.127
5,GCAATCAA,0.0398
6,TCCGACGA,-0.109
7,TGATCAAA,0.156
8,GAGTTTGC,0.0562
9,GTCGCGAA,-0.0274
10,CAATACAG,-0.115
11,CACCGTGC,0.131
12,AAGTGAAA,0.291
13,AATTTTGG,0.104
14,CCTGAAAA,0.0508
15,CACAATAG,0.227
16,GATCAAAA,0.194
17,ATTCCACA,0.268
18,GAGCTCGC,-0.0349
19,AAAATGAA,0.27
20,TGTAAAAA,0.334
21,AATCAGAA,0.27
22,CCGCAGGA,-0.0635
23,TACCTAAA,0.138
24,ATATTTCA,0.139
25,ACCGCGCT,-0.16
26,AATTTTTA,0.283

row,Sequence,PBM E-score
1,ATAACGAA,0.0476
2,AGCTAGAA,-0.0198
3,GGAACTAC,-0.105
4,ACCCTCCT,-0.00559
5,ATGGAAAT,0.0797
6,ATCTAAAA,0.285
7,CCCGCCCA,0.332
8,CTCAAGGA,-0.181
9,AAAGTCCC,-0.0967
10,CGCCGGCG,0.275
11,GAAACCAA,0.355
12,GCGAAACA,0.134
13,TATTCAGA,0.029
14,CATTGTGG,0.0722
15,GAGCTTGA,-0.176
16,ATGTTTTC,0.172
17,ACCTTGGA,-0.197
18,CGACCTGC,-0.0774
19,AACGATCG,0.0136
20,CAAAAACA,0.153
21,ATAATACG,0.0652
22,CCGCACCC,0.222
23,ATGTTTGG,0.151
24,GAATGAAA,0.322
25,AGGAGCGC,-0.0491
26,GATTCTGA,0.0395

row,Sequence,PBM E-score
1,AAAGTCAA,0.189
2,GCCCTCAA,-0.23
3,GTTTAATA,0.179
4,ATTTGTTA,0.274
5,AGAGTAGA,-0.0237
6,CATTGAAA,0.247
7,GCGCCGGA,-0.0097
8,ACGTTTGG,0.127
9,CTTCGAAA,0.132
10,GCGCTTCC,-0.0472
11,CTGATACA,0.28
12,CCATGAAG,-0.0229
13,CAAATAAA,0.1
14,ACTGACAA,0.0676
15,CGCCCACA,0.197
16,TCGTTTCA,0.467
17,AGTAGACG,-0.0195
18,AAGTAAAG,-0.0589
19,TCTAACAA,0.127
20,AGTTGACG,0.019
